This passage reports outcome and AC50 results from PubChem BioAssay (EPA / NIEHS).

Test [1] addresses Nucleoli Translocation, AR (gene 367) (UniProt P10275). The test can be described thus: UPITT_HCI_U2OS_AR_TIF2_Nucleoli_Antagonist: University of Pittsburgh U2OS Androgen Receptor-Transcriptional Intermediary Factor 2 (AR-TIF2) Antagonism High Content Imaging Assay for Nucleoli Translocation (AID 2283997; active means hit-call score of the fitted dose curve at least 0.9, where 1 is the maximum). The gist of the method: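 Antagonism is read as loss of nucleolar AR-RFP signal relative to DHT, imaged in U2OS cells also carrying GFP-TIF2. Compounds screened at 20 uM final, 0.2% DMSO; primary actives retested in triplicate.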

The target in test [2] is Ratio of Nucleoli Translocation and Cytoplasm, AR (gene 367) (UniProt P10275). Nature of the test: UPITT_HCI_U2OS_AR_TIF2_Nucleoli_Cytoplasm_Ratio_Agonist: University of Pittsburgh U2OS Androgen Receptor-Transcriptional Intermediary Factor 2 (AR-TIF2) Agonism High Content Imaging Assay for Ratio of Nucleoli Translocation and Cytoplasm (AID 2284000; active means hit-call score of the fitted dose curve at least 0.9, where 1 is the maximum;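 further: hits raise the red nucleolar to cytoplasm ratio above vehicle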). The gist of the method:
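Compounds tested at 20 uM final in primary screen (0.2% DMSO) and 0.195-50 uM final in dose-response (0.5% DMSO). Imaging of human U2OS cells bearing RFP-AR and GFP-TIF2; endpoint is nucleoli/cytoplasm red signal ratio, positive direction relative to DMSO.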

A short description of test [3]: TOX21_TR_RXR_BLA_Antagonist_Followup_viability: Viability Assessment in the Tox21 Thyroid Hormone Receptor beta Retinoid X Receptor alpha (RXRa) Antagonism Beta-lactamase (BLA) Follow-Up Assay (AID 2283979; active means hit-call score of the fitted dose curve at least 0.9, where 1 is the maximum). The gist of the method: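 Follow-up compounds (11 concentrations, triplicate) were incubated 16 h at 37C/5% CO2 with HEK293T RXRa-bla cells seeded at 2,500/well in charcoal-stripped-serum medium. ATP content by CellTiter-Glo luminescence gave viability; curves fitted in both directions against DMSO.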

Test [4] in a line: CCTE_Simmons_MITO_basal_resp_rate: CCTE's HepG2 Seahorse XF Respirometric Screening Assay at Basal Respiratory State, Simmons Lab (AID 2284001). The settings on record: actives raise or lower the signal. The gist of the method:
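Basal-phase OCR in HepG2 cells, read at 6-min intervals across a 72-min run, with test compound injected at 125 nM–100 uM final (7 points). Fitted both directions against DMSO; three biological replicates per concentration.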

Test [5] can be described thus: CCTE_Simmons_MITO_max_resp_rate: CCTE's HepG2 Seahorse XF Respirometric Screening Assay at Maximal Respiratory State [uncoupled], Simmons Lab (AID 2284002). The note with it: actives raise or lower the signal. The gist of the method:
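Read-out is oxygen consumption rate at maximal respiration, taken after FCCP uncoupling of compound-treated HepG2 cells. Seven final concentrations from 125 nM to 100 uM were tested, each in three biological replicates.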

The nature of test [6]: CCTE_Simmons_MITO_inhib_resp_rate: CCTE's HepG2 Seahorse XF Respirometric Screening Assay at Inhibited Respiratory State [full ETC block], Simmons Lab (AID 2284006). The settings on record: actives raise or lower the signal. The gist of the method: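 This endpoint is the respiration rate remaining after rotenone/antimycin A block, in HepG2 cells on a Seahorse XF96. Chemicals spanned 125 nM–100 uM final, in three biological replicates. OCR was read every 6 minutes for 72 minutes and compared with DMSO vehicle.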

Test [7] in a line: CCTE_Simmons_MITO_viability: CellTiter-Glo Viability Assessment for CCTE's HepG2 Seahorse XF Respirometric Screening Assay [post-hoc], Simmons Lab (AID 2284007; active means hit-call score of the fitted dose curve at least 0.9, where 1 is the maximum;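 on AC50: cells exposed to chemical for 90 min before the ATP read; actives lower ATP signal relative to DMSO baseline meaning reduced viability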). The gist of the method:
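Luciferase-coupled ATP read-out after the Seahorse run: HepG2 cells treated 90 minutes with test chemical, 7-point series of 125 nM–100 uM final, in triplicate biological runs. Vehicle DMSO; dichlone as positive control over 8 concentrations.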
Background: In ATP-based viability assays light output follows the ATP content of the culture.

In test [8] the test system is DIO1 (gene 1733). The test can be described thus: CCTE_GLTED_hDIO1: CCTE's human Deiodinase 1 (DIO1) Inhibition Assay, Great Lakes Toxicology and Ecology Division (GLTED) Lab (AID 2283987; active means hit-call score of the fitted dose curve at least 0.9, where 1 is the maximum;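 further: isolated human DIO1 enzyme in a cell-free setup rather than cells; enzyme activity read as free iodide liberated from substrate via Sandell-Kolthoff colorimetry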). The gist of the method: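 Inhibition of human deiodinase 1 is scored as reduced iodide liberation after a 3 h enzyme–chemical incubation, detected colorimetrically by the Sandell-Kolthoff reaction against DMSO controls.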

The nature of test [9]: CCTE_Shafer_MEA_acute_spike_number: CCTE's Neural Acute Assay for Total Number of Spikes, Shafer Lab (AID 2284008).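 On AC50: curve fitted for decrease in spike count so AC50 reflects inhibitors.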 The gist of the method:
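Read-out is the total spike count over 40 min, expressed as percent change from each well's own pre-treatment baseline and fitted in the loss direction against DMSO. Rat cortical neurons were exposed at 0.03-40 uM on DIV 13 or 15.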

Test [10] is described as follows: CCTE_Harrill_HTTr_Viability_DMEM_12hr: (Pilot) CCTE's 12-hour Cell Viability Assessment for the High-Throughput Transcriptomics (HTTr) Platform, in MCF-7 cells cultured in DMEM + 10% fetal bovine serum, Harrill Lab (AID 2283974). The gist of the method: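 Propidium iodide dye exclusion imaged by high-content microscopy after 12 h chemical exposure (eight concentrations) of MCF-7 cells grown in DMEM plus 10% FBS; values fitted in both directions relative to DMSO.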

A short description of test [11]: CCTE_Harrill_HTTr_Viability_DMEM_24hr: (Pilot) CCTE's 24-hour Cell Viability Assessment for the High-Throughput Transcriptomics (HTTr) Platform, in MCF-7 cells cultured in DMEM + 10% fetal bovine serum, Harrill Lab (AID 2283975). The gist of the method: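 Pilot study: propidium iodide dye exclusion, imaged by high content microscopy, after 24 h compound exposure (eight concentrations) in MCF-7 cultured in DMEM + 10% fetal bovine serum; DMSO served as negative control and baseline.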

Test [12] can be described thus: CCTE_Harrill_HTTr_Viability_PRF_DMEM_6hr: (Pilot) CCTE's 6-hour Cell Viability Assessment for the High-Throughput Transcriptomics (HTTr) Platform, in MCF-7 cells cultured phenol red-free DMEM + 10% charcoal-stripped fetal bovine serum, Harrill Lab (AID 2283976). The gist of the method:
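Membrane integrity by high-content imaging of propidium iodide uptake, six hours after dosing with eight concentrations. Cells: MCF-7 grown in phenol red-free DMEM plus 10% charcoal-stripped serum; DMSO serves as baseline for bidirectional fits.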

Test [13] is described as follows: CCTE_Harrill_HTTr_Viability_PRF_DMEM_12hr: (Pilot) CCTE's 12-hour Cell Viability Assessment for the High-Throughput Transcriptomics (HTTr) Platform, in MCF-7 cells cultured in phenol red-free DMEM + 10% charcoal-stripped fetal bovine serum, Harrill Lab (AID 2283977). The gist of the method:
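Membrane integrity was scored via propidium iodide dye exclusion imaging, fitted in both directions relative to DMSO. Compounds ran as eight-point dilutions for 12 hours on MCF-7 grown in phenol red-free DMEM plus 10% charcoal-stripped serum.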

The nature of test [14]: CCTE_Harrill_HTTr_Viability_PRF_DMEM_24hr: (Pilot) CCTE's 24-hour Cell Viability Assessment for the High-Throughput Transcriptomics (HTTr) Platform, in MCF-7 cells cultured in phenol red-free DMEM + 10% charcoal-stripped fetal bovine serum, Harrill Lab (AID 2283980). The gist of the method:
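Propidium iodide exclusion imaged at 24 h after dosing scores viability; cells were MCF-7 grown in phenol red-free DMEM plus 10% charcoal-stripped serum, tested in eight concentrations, fitted in both directions against DMSO.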

Test [15] can be described thus: CCTE_Harrill_HTTr_Apoptosis_DMEM_6hr: (Pilot) CCTE's 6-hour Apoptosis Assessment for the High-Throughput Transcriptomics (HTTr) Platform, in MCF-7 cells cultured in DMEM + 10% fetal bovine serum, Harrill Lab (AID 2283981). The gist of the method: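 MCF-7 cells grown in DMEM + 10% FBS were exposed for 6 hours to an eight-point dilution series. CellEvent Caspase 3/7 Green signal was imaged; activity fitted bidirectionally against DMSO.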

Test [16] can be described thus: CCTE_Harrill_HTTr_Apoptosis_DMEM_12hr: (Pilot) CCTE's 12-hour Apoptosis Assessment for the High-Throughput Transcriptomics (HTTr) Platform, in MCF-7 cells cultured in DMEM + 10% fetal bovine serum, Harrill Lab (AID 2283982). The gist of the method:
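Caspase-3/7 activity was measured by high-content imaging (CellEvent Caspase 3/7 Green) after a 12-hour exposure of MCF-7 cells grown in DMEM with 10% FBS. Eight-point concentration series, fitted bidirectionally against vehicle.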

Test [17] can be described thus: CCTE_Harrill_HTTr_Apoptosis_DMEM_24hr: (Pilot) CCTE's 24-hour Apoptosis Assessment for the High-Throughput Transcriptomics (HTTr) Platform, in MCF-7 cells cultured in DMEM + 10% fetal bovine serum, Harrill Lab (AID 2283983). The gist of the method:
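Caspase-3/7 activity read by high-content imaging (CellEvent Green reagent) 24 h after dosing. MCF-7 cells grown in DMEM with 10% FBS received an eight-point concentration series; fits were bidirectional versus DMSO.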

Test [18] can be described thus: CCTE_Harrill_HTTr_Apoptosis_PRF_DMEM_6hr: (Pilot) CCTE's 6-hour Apoptosis Assessment for the High-Throughput Transcriptomics (HTTr) Platform, in MCF-7 cells cultured phenol red-free DMEM + 10% charcoal-stripped fetal bovine serum, Harrill Lab (AID 2283984). The gist of the method: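 Caspase-3/7 activity (CellEvent Green) read by high-content imaging 6 h after dosing, eight concentrations. Cells: MCF-7, phenol red-free DMEM with 10% charcoal-stripped serum. Curves fit both directions against DMSO.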

Test [19] is described as follows: CCTE_Harrill_HTTr_Apoptosis_PRF_DMEM_24hr: (Pilot) CCTE's 24-hour Apoptosis Assessment for the High-Throughput Transcriptomics (HTTr) Platform, in MCF-7 cells cultured in phenol red-free DMEM + 10% charcoal-stripped fetal bovine serum, Harrill Lab (AID 2283986). The gist of the method: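 Eight concentrations tested for 24 h on MCF-7 grown in charcoal-stripped serum, phenol red-free DMEM. High content imaging of CellEvent Caspase 3/7 Green signal gives apoptosis read-out, fitted both ways relative to DMSO.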

Test [20] deals with Nucleoli Translocation, AR (gene 367) (UniProt P10275). Nature of the test: UPITT_HCI_U2OS_AR_TIF2_Nucleoli_Agonist: University of Pittsburgh U2OS Androgen Receptor-Transcriptional Intermediary Factor 2 (AR-TIF2) Agonism High Content Imaging Assay for Nucleoli Translocation (AID 2283998; active means hit-call score of the fitted dose curve at least 0.9, where 1 is the maximum). The gist of the method: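 Readout is red (AR-RFP) fluorescence localized to nucleoli, measured by high-content imaging and analysed for increase relative to DMSO. Compound series spanned 0.195 to 50 uM final in 0.5% DMSO.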
Nucleoli Translocation, AR (gene 367), sequence (P10275 whole entry, looked up): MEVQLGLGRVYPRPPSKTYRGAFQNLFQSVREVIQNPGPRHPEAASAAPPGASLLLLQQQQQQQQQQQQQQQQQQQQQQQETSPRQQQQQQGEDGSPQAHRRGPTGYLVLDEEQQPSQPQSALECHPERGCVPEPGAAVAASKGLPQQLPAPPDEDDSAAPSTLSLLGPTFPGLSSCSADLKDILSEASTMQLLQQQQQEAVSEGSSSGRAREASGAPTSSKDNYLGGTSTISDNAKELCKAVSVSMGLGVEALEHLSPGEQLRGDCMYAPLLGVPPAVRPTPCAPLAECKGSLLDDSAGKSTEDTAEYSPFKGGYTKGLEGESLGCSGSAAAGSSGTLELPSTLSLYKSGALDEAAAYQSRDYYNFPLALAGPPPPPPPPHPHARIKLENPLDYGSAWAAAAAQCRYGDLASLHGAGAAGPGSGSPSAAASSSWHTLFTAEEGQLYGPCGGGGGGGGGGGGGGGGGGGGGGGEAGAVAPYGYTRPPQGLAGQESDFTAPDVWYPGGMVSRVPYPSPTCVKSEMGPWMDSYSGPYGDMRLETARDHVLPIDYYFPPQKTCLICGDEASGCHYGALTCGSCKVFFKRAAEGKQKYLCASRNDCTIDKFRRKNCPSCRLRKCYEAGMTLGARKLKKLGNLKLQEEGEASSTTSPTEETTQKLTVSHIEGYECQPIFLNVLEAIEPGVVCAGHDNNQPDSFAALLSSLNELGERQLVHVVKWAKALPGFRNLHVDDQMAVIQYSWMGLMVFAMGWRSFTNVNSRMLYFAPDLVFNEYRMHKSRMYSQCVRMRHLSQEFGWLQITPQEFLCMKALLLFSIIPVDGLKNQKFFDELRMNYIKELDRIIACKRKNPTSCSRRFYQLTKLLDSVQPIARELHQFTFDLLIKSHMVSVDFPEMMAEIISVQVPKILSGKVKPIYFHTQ

Records with an inconclusive call do not appear. The source made the active and inactive calls. How the source made its calls, unless noted: active means hit-call score of the fitted dose curve at least 0.9, where 1 is the maximum; inactive means score below 0.9.

Ratio of Nucleoli Translocation and Cytoplasm, AR (gene 367), sequence (P10275 whole entry, looked up): as above

With `CN(C)c1ccc(N=NS(=O)(=O)O)cc1`, the compound was called inactive in [1] and in [2].

Take `CC(C)c1cccc(C(C)C)c1N1C(=O)c2ccc(O)cc2C1=O`: the outcome in [3], in test [6] and in test [7] was inactive. For the same compound, the results for the AC50 in test [4] and in test [5] were 20 µM (active) and 20.3 µM (active), respectively.

As for `CCOC(=O)c1ccc(C2CCC(NC[C@H](O)COc3ccc(O)c(NS(C)(=O)=O)c3)CC2)cc1` (stereo not given in full), the concentration at half-maximal activity (AC50) – broadly, the concentration giving half of the maximal activity seen – in test [8] is 95 µM (active). Further, the outcome in test [4], in test [5], in test [6] and in [9] was inactive.

For `O=C(O)c1cc(N=Nc2ccc(S(=O)(=O)Nc3ccccn3)cc2)ccc1O`, the results for the AC50 in test [8] and in test [9] were 27.3 µM (active) and 0.00807 µM (active), respectively.

As to `CC[C@H](C)C(=O)O[C@H]1C[C@@H](C)C=C2C=C[C@H](C)[C@H](CC[C@@H]3C[C@@H](O)CC(=O)O3)[C@H]21`, the result in test [10], in [11], in test [12], in test [13], in test [14] and in test [15] was inactive. In addition, the outcome in test [16], in [17], in test [18] and in [19] was inactive. For the same compound, the AC50 in test [8] was 48.1 µM (active).

Consider `Nc1nc2ncc(CNc3ccc(C(=O)N[C@@H](CCC(=O)O)C(=O)O)cc3)nc2c(=O)[nH]1`, for which the outcome in test [1] and in test [2] was inactive.

For the compound `CNS(=O)(=O)c1cc(C(=O)N2CCC(CCN3C4CCC3CC(n3c(C)nc5ccccc53)C4)(c3cccc(F)c3)CC2)c(Cl)cc1F` (stereo not given), the result in test [1] was inactive.

Regarding `Cc1ccc(O)cc1`, the compound was classed as inactive in test [20] and in test [2].

On to `CCCCCCc1ccc(O)cc1O`, for which the AC50 in test [8] is 128 µM (active); in test [1], 14.4 µM (active); in [20], 14.2 µM (active); in test [2], 14.8 µM (active); in test [4], 20.4 µM (active); in [5], 41.4 µM (active). Besides, the AC50 in [9] is 12.8 µM (active). Further, the result in [6] was inactive.

As to `O=C(O)c1cccc(N(Cc2cccnc2)c2ccc(OC(F)F)c(OC(F)F)c2)c1`, the results for the AC50 in test [1], in [4] and in test [7] were 22.1 µM (active), 1.03 µM (active) and 10.7 µM (active), respectively. For the same compound, the compound was classed as inactive in test [20], in [2], in [5] and in test [6].

For the compound `CCNc1ccccc1`, the result in test [1], in [20] and in test [2] was inactive.

Regarding `CCCCC(CC)COC(=O)c1ccc(C(=O)OCC(CC)CCCC)cc1` (stereo not given), the result in test [1] and in test [20] was inactive.
